From PubChem BioAssay AID504607 (Sanford-Burnham Center for Chemical Genomics, 2011)
Hit rate of the full screen: of about 6,200 compounds, about 4,800 (77%) were called active. The set was probably picked from earlier hits. The list is a sample of the results. Unmarked numbers belong to inactive results.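 The calls were made as follows: active = mean inhibition at 8 µM reaching about 37%, which flags the compound as non-specific (limit read from the data); inactive = the rest.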

Experiment: luminescence decrease from intact luciferase reporter – cell-based, single concentration, SaOS-2, counter-screen for Mdm2/MdmX interaction inhibitor project, confirmation (AID 504607);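 also: p53-null SaOS-2 cells with luciferase driven by a doxycycline-inducible promoter; compound on cells about two nights before reading with doxycycline added after day one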
Conditions: SaOS-2 full-length luciferase counterscreen, at 8 µM, active compounds read high

| SMILES | inhibition |
| --- | --- |
| CCCCCCCCCCCCn1ccc(=N)cc1 | 52.1% (active) |
| CNC(=O)O/N=C(\N)Cc1csc2ccc(Cl)cc12 | 126% (active) |
| O=C1NC(=O)N(CCc2ccc(F)cc2)C(=O)/C1=C/C=C/c1ccccc1 | 83.8% (active) |
| O=Cc1cn(Cc2ccc(F)cc2Cl)c2ccccc12 | 35.1% |
| O=C1C2(Cl)C3(Cl)C4(Cl)C(Cl)(Cl)C5(Cl)C3(Cl)C1(Cl)C5(Cl)C24Cl (centres undefined) | 46.6% (active) |
| CNC(=O)O/N=C(\N)Cc1csc2ccccc12 | 81.2% (active) |
| CCOc1ccc(-c2cc(C)[n+](CCN(CC)CC)c(-c3ccc(OCC)cc3)c2)cc1 | 22.3% |
| Cc1cc2ccccn2c1C(C[N+](=O)[O-])c1c(F)cccc1Cl (centres undefined) | 29.6% |
| COC(=O)C1=C(c2ccc(F)cc2OCc2ccccc2)C[C@@H]2CC[C@H]1N2C(=O)NCc1ccc2[nH]ccc2c1 | 94.7% (active) |
